Source: PubChem BioAssay
SRC1 TRFRET art = TR-FRET detection interference compounds, primary screen, artefact control for PPARgamma SRC-1 recruitment agonists, biochemical, TR-FRET emission ratio; TR-FRET ratio at 8 µM; AID 1051, 2008; TR-FRET detection artefact counter-screen; hits give high values; 0.34% of 99,000 active; in the data active means TR-FRET ratio above about 2300
SRC3 TRFRET art = TR-FRET detection interference compounds, artefact control for PPARgamma SRC-3 recruitment agonists, biochemical, TR-FRET ratio | TR-FRET ratio at 8 µM | 0.39% of 99,000 active | TR-FRET artefact counter-screen, PPARgamma/SRC-3 format; hits give high values
PPARg SRC-3 ag = PPARgamma agonists recruiting SRC-3 coactivator, primary screen, biochemical; biochemical PPARgamma/SRC-3 coactivator recruitment assay; 0.26% of 200,000 active; AID 731, 2007; activation, % at 8 µM; Peroxisome proliferator-activated receptor gamma (Homo sapiens), P37231; in the data active means activation above about 23%;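 further: 0% = DMSO and 100% = reference agonist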
Target sequence (P37231 whole entry, looked up): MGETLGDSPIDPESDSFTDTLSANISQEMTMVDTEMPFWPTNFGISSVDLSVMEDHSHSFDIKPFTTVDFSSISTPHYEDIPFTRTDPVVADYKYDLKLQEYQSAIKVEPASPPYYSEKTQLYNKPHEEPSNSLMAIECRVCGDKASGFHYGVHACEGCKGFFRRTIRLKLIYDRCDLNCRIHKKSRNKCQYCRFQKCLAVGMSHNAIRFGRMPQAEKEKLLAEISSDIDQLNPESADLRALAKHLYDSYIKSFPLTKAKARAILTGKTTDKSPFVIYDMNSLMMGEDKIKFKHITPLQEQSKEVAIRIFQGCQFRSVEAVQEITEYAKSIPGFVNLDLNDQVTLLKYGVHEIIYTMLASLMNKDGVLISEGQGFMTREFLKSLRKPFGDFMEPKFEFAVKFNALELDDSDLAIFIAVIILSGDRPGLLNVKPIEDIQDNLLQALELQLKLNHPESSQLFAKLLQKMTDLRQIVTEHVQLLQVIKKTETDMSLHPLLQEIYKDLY
PPARg SRC-1 ag = PPARgamma agonists recruiting SRC-1 coactivator, primary screen, biochemical. Peroxisome proliferator-activated receptor gamma (Homo sapiens), P37231. PPARgamma-SRC-1 coactivator recruitment biochemical assay. activation, % at 8 µM. 0.41% of 200,000 active. AID 631, 2007; in the data active means activation above about 19%;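 further: 0% = DMSO and 100% = reference agonist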
PPARg SRC2 recr = agonists of PPARg-SRC-2 recruitment, primary screen, biochemical, HTS. Peroxisome proliferator-activated receptor gamma (Homo sapiens), P37231. PPARgamma LBD-SRC-2 recruitment. activation, % at 8 µM. 0.34% of 200,000 active. AID 1032, 2008; in the data active means activation above about 22%;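 further: 0% = vehicle and 100% = reference agonist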
TR-FRET SRC-2 ct = TR-FRET signal artefacts, primary screen, artefact control for PPARgamma SRC-2 agonist project, biochemical | TR-FRET artefact counter-screen; hits give high values | TR-FRET ratio at 8 µM | 0.4% of 200,000 active
The depositor's hits bear a star. Sampled rows, rich in hits. Any-hit rate of the full collection: about 0.84%. Unless noted, no stated cut-off is given here; in the data, active means TR-FRET ratio above about 2000; inactive means the rest.

Results for COc1cccc(C(=O)Nc2ccc(-c3nc4ccccc4o3)c(O)c2)c1 ?
PPARg SRC-3 ag: -4.8; PPARg SRC-1 ag: 2.7; PPARg SRC2 recr: 8.7; TR-FRET SRC-2 ct: 2264*

What do the screens show for `Cc1nnc(N/N=C/c2cccc(OCc3ccc(Cl)c(Cl)c3)c2)n1N`?
SRC1 TRFRET art: 1921; SRC3 TRFRET art: 1614; PPARg SRC-3 ag: -10.3; PPARg SRC-1 ag: 10.4; PPARg SRC2 recr: -1.5; TR-FRET SRC-2 ct: 1730

How did COc1ccc(C(=O)Nn2c(SCC(=O)c3ccc(Cl)cc3)nc3ccccc3c2=O)cc1 do in these assays?
PPARg SRC-3 ag: 7.0; PPARg SRC-1 ag: -1.4; PPARg SRC2 recr: 5.5; TR-FRET SRC-2 ct: 2000*

How did O=C1Nc2ccccc2S/C1=C/Nc1cccc(Cl)c1 do in these assays?
PPARg SRC-3 ag: 4.0; PPARg SRC-1 ag: 8.4; PPARg SRC2 recr: 5.7; TR-FRET SRC-2 ct: 1634

Results for Cc1n[nH]c(C)c1S(=O)(=O)N(CC(=O)Nc1ccc2c(c1)OCCO2)c1ccc(C(C)C)cc1 ?
PPARg SRC-3 ag: 0.4; PPARg SRC-1 ag: 7.0; PPARg SRC2 recr: 23.8*; TR-FRET SRC-2 ct: 1632

How did CCn1c(C)cc(/C=C2\NC(=O)N(CC(=O)Nc3ccc(F)cc3)C2=O)c1C do in these assays?
SRC1 TRFRET art: 2342*; SRC3 TRFRET art: 1608; PPARg SRC-3 ag: 5.0; PPARg SRC-1 ag: 10.0; PPARg SRC2 recr: 13.1; TR-FRET SRC-2 ct: 1533

Results for Cn1c(=O)cc(OCCCC(=O)N2CCCCC2)c2ccccc21 ?
PPARg SRC-3 ag: 10.6; PPARg SRC-1 ag: 2.3; PPARg SRC2 recr: 17.7; TR-FRET SRC-2 ct: 1780

Results for O=C(Nc1ccccc1-c1ccccc1)C(c1ccccc1)c1ccccc1 ?
SRC1 TRFRET art: 1881; SRC3 TRFRET art: 1713; PPARg SRC-3 ag: 5.2; PPARg SRC-1 ag: -6.6; PPARg SRC2 recr: -4.2; TR-FRET SRC-2 ct: 1697

How did Oc1c(Cl)cc(Cl)cc1CNc1ccc(Br)cn1 do in these assays?
PPARg SRC-3 ag: -4.4; PPARg SRC-1 ag: 1.9; PPARg SRC2 recr: 0.3; TR-FRET SRC-2 ct: 1523

What do the screens show for `O=C(NCc1n[nH]c(=S)n1-c1ccc(Br)cc1)c1ccc(S(=O)(=O)N2CCOCC2)cc1`?
SRC1 TRFRET art: 1728; SRC3 TRFRET art: 1445; PPARg SRC-3 ag: 3.7; PPARg SRC-1 ag: 5.4; PPARg SRC2 recr: 22.3*; TR-FRET SRC-2 ct: 1713

Results for CCCOc1ccccc1NC(=O)Nc1ccccc1Cl ?
SRC1 TRFRET art: 1762; SRC3 TRFRET art: 1890; PPARg SRC-3 ag: 6.2; PPARg SRC-1 ag: 5.8; PPARg SRC2 recr: 1.1; TR-FRET SRC-2 ct: 1790

How did O=C(CSc1ncnc2c1oc1ccccc12)N1CCN(c2ccccc2)CC1 do in these assays?
PPARg SRC-3 ag: 25.4; PPARg SRC-1 ag: 87.1*; PPARg SRC2 recr: 14.9; TR-FRET SRC-2 ct: 1527

Results for O=C(CSc1cn(Cc2ccccc2)c2ccccc12)Nc1nccs1 ?
PPARg SRC-3 ag: -10.5; PPARg SRC-1 ag: -1.8; PPARg SRC2 recr: 0.5; TR-FRET SRC-2 ct: 3013*

How did Cc1ccc(-c2cc(C(=O)NCc3cnn(C)c3C)c3cc(Br)ccc3n2)cc1 do in these assays?
PPARg SRC-3 ag: 21.8; PPARg SRC-1 ag: 13.9; PPARg SRC2 recr: 19.4; TR-FRET SRC-2 ct: 2130*

Results for Cc1ccc(NC(=O)COC(=O)C2CSC3(C)CCC(=O)N23)cc1S(=O)(=O)N1CCOCC1 (stereo unspecified) ?
SRC1 TRFRET art: 1853; SRC3 TRFRET art: 1660; PPARg SRC-3 ag: -2.9; PPARg SRC-1 ag: -1.1; PPARg SRC2 recr: 0.1; TR-FRET SRC-2 ct: 1567

Results for CCOC(=O)c1c(NC(=O)CSc2nnc(CNc3ccc(F)cc3)o2)sc(C(C)=O)c1C ?
PPARg SRC-3 ag: 33.7*; PPARg SRC-1 ag: 9.9; PPARg SRC2 recr: 13.2; TR-FRET SRC-2 ct: 1619

How did CN(C)c1ccc(C=C(c2nnnn2-c2ccccc2)c2nnnn2-c2ccccc2)cc1 do in these assays?
SRC1 TRFRET art: 1891; SRC3 TRFRET art: 1502; PPARg SRC-3 ag: 1.7; PPARg SRC-1 ag: 5.0; PPARg SRC2 recr: 2.7; TR-FRET SRC-2 ct: 1331

How did COc1ccc(-c2nc(N3CCCCCC3)sc2C(=O)c2ccccc2)cc1 do in these assays?
PPARg SRC-3 ag: 13.5; PPARg SRC-1 ag: 12.5; PPARg SRC2 recr: 15.9; TR-FRET SRC-2 ct: 2098*

What do the screens show for `COc1cc(/C=N/Nc2nc3ccccc3[nH]2)ccc1O`?
SRC1 TRFRET art: 2030; SRC3 TRFRET art: 1195; PPARg SRC-3 ag: 14.2; PPARg SRC-1 ag: 6.9; PPARg SRC2 recr: 8.9; TR-FRET SRC-2 ct: 1560

What do the screens show for `Cc1ccc(C)c(CN2C(=O)C3CCCN3c3ccc(C#N)cc32)c1` (stereo unspecified)?
PPARg SRC-3 ag: 10.4; PPARg SRC-1 ag: -0.2; PPARg SRC2 recr: 1.1; TR-FRET SRC-2 ct: 1692

How did NNC(=O)c1cnn(-c2ccccc2)c1-n1cccc1 do in these assays?
SRC1 TRFRET art: 1758; SRC3 TRFRET art: 1641; PPARg SRC-3 ag: 2.7; PPARg SRC-1 ag: -7.6; PPARg SRC2 recr: 30.2*; TR-FRET SRC-2 ct: 2005*

How did CC1Cc2ccccc2N1C(=O)CSc1nnnn1-c1ccc2c(c1)OCCO2 (stereo unspecified) do in these assays?
PPARg SRC-3 ag: 2.9; PPARg SRC-1 ag: 6.9; PPARg SRC2 recr: 17.7; TR-FRET SRC-2 ct: 2058*

What do the screens show for `O=C(c1ccc(Cl)cc1)N(Cc1ccccc1F)N1C(=O)CCCC1=O`?
SRC1 TRFRET art: 1684; SRC3 TRFRET art: 1551; PPARg SRC-3 ag: 1.3; PPARg SRC-1 ag: 11.4; PPARg SRC2 recr: 10.0; TR-FRET SRC-2 ct: 1709

What do the screens show for `O=C(O)CCC(=O)Nc1ccccc1C(=O)NCCc1ccccc1`?
SRC1 TRFRET art: 1504; SRC3 TRFRET art: 1371; PPARg SRC-3 ag: 2.3; PPARg SRC-1 ag: 1.8; PPARg SRC2 recr: -0.3; TR-FRET SRC-2 ct: 1402

How did O=C(O)C1=C(C(=O)Nc2cccc(C(F)(F)F)c2)CCCC1 do in these assays?
SRC1 TRFRET art: 1915; SRC3 TRFRET art: 1629; PPARg SRC-3 ag: -0.4; PPARg SRC-1 ag: 8.5; PPARg SRC2 recr: -3.8; TR-FRET SRC-2 ct: 1644

What do the screens show for `COc1ccc2nc(SCC(=O)N3CCCCC3)c(C#N)cc2c1`?
SRC1 TRFRET art: 1902; SRC3 TRFRET art: 1673; PPARg SRC-3 ag: 3.5; PPARg SRC-1 ag: 3.9; PPARg SRC2 recr: -2.8; TR-FRET SRC-2 ct: 1479

What do the screens show for `Cc1ccc(S(=O)(=O)NNC(=O)c2cccc(O)c2)cc1`?
SRC1 TRFRET art: 1673; SRC3 TRFRET art: 1438; PPARg SRC-3 ag: -2.3; PPARg SRC-1 ag: -2.1; PPARg SRC2 recr: -0.4; TR-FRET SRC-2 ct: 1479

Results for O=C(NNC(=O)C(c1ccccc1)c1ccccc1)c1ccccn1 ?
SRC1 TRFRET art: 1867; SRC3 TRFRET art: 1609; PPARg SRC-3 ag: 1.5; PPARg SRC-1 ag: 1.1; PPARg SRC2 recr: 10.2; TR-FRET SRC-2 ct: 1572
